Molecules are shown by their SMILES. Where “and” joins values, the source holds several entries; their conditions need not be identical. Equal entries are not always repeated. Calls of active or inactive are those of the source.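 The calls were made as follows, unless noted: active = compounds whose cell count with miR-34 switched on is under 0.7 times the count with it off; inactive = the rest.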 Starred links: 1 amine or outer side, 2 acyl side, 3 side chain; linkers in the order of their positions; H or OH if unused. Positions of bridges follow the written chain, without caps; N, C: chain ends. Non-standard residues stand in square brackets, D forms with d. Residues, ends and D or L forms follow the SMILES beside them. Chains are numbered I, II in the order given. Actinocin(9to1) = Cc1c2oc3c(C)ccc(C(=O)[*:1])c3nc-2c(C(=O)[*:2])c(N)c1=O; NMeV = CN[C@H](C(=O)O)C(C)C; Sar = CNCC(=O)O

Assay [1] can be described thus: sensitizers of A549 cells to miR-34 induction, primary screen, imaging, A549 dox-inducible miR-34, nuclei and caspase counts (AID 1347080). As to conditions: A549 miR-34 inducible, Hoechst nuclei count, 48 h.
Assay [2] addresses NAD(+) hydrolase SARM1 (Homo sapiens) (UniProt Q6SZW1). The assay can be described thus: SARM1 TIR NADase inhibitors, cell lysate, NAD-Glo luminescence (AID 1508614;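 active = compound whose remaining NAD level is above about 45 nM, limit read from the data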;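 also: higher remaining NAD means stronger inhibition of SARM1 NADase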). As to conditions: SAM-TIR HEK293T lysate NADase, at 1 µM, stronger effect = higher value.
In assay [3] the target is Mitogen-activated protein kinase 7 (Homo sapiens) (UniProt Q13164). The assay can be described thus: ERK5 transactivation activators in reporter cells, primary screen, cell-based, HTS (AID 1508626;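 active = luciferase signal above three times the same-plate solvent-only control wells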;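 also: luciferase driven by Gal4-ERK5 fusion binding five Gal4 sites before minimal TATA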). The following applies: HeLa Gal4-ERK5 transactivation, 18 h, at 5 µM, stronger effect = higher value.
Sequence of Mitogen-activated protein kinase 7 (Homo sapiens) (Q13164 whole entry, looked up, the tested form may be a part): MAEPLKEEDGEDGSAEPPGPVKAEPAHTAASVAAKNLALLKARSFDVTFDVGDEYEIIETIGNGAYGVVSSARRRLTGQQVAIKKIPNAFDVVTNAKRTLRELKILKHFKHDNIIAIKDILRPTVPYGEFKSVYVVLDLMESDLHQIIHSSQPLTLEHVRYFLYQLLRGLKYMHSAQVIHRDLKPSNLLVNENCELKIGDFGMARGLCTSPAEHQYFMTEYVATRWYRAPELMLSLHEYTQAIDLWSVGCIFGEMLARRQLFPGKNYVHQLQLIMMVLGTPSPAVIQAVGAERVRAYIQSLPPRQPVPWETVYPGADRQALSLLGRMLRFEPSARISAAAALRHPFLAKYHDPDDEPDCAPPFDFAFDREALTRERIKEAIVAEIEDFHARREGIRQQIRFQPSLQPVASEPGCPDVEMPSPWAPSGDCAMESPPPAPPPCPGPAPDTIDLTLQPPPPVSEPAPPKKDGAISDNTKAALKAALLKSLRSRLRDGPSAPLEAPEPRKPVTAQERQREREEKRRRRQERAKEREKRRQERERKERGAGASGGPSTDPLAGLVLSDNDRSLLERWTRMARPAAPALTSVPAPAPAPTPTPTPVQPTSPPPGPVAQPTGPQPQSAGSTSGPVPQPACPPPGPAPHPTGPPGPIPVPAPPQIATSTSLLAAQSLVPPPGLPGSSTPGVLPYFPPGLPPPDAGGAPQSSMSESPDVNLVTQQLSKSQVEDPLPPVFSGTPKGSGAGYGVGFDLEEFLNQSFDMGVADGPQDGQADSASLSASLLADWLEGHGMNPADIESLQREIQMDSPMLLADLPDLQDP
The nature of assay [4]: survival rescue of mitochondrial mutant cells in low glucose, primary screen, MELAS cybrids, Rieske KO mouse fibroblasts, CellTiter-Glo (AID 1508586;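 active = mean z-score across replicates of 1.96 or higher in either the MELAS or the Rieske mutant cell line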;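 also: z relative to plate mean and SD of compound and empty wells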).
Assay [5] in a line: viability rescue of complex I mutant cybrids, primary screen, cell-based, galactose medium, ATP luminescence (AID 1645843;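 active = z-score of at least 1.8 in each of two replicates, scored against plate mean and spread of sample wells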;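 also: positive z means more ATP and so rescue of galactose-driven cybrid death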). The following applies: complex I mutant cybrid cells, 72 h, stronger effect = higher value.
Assay [6] can be described thus: inhibitors of Cryptococcus chitosan production, flow cytometry, Cibacron Brilliant Red staining (AID 1347148; call rule not given here;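 also: compound exposure lasted three days at 37 degrees C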). The following applies: Cryptococcus neoformans chitosan, stronger effect = lower value; at 10 µM unless noted.
A short description of assay [7]: phospholipid biosynthesis inhibitors in animal cells, primary screen, cell-based, LOPAC library, screen 4 (AID 1347384; call rule not given here). The following applies: phospholipid biosynthesis inhibition screen, at 10 µM.
The mark [8] stands for this setting: stronger effect = lower value, cell number ratio, induced over uninduced.
The mark [9] stands for this setting: measured here: relative caspase fold change +Dox/-Dox.
[10] abbreviates: measured here: total cells with miR-34 induction, stronger effect = lower value.
The mark [11] stands for this setting: measured here: total cells without miR-34 induction.
Setting [12] is: MELAS cybrid survival, CellTiter-Glo 48 h, stronger effect = higher value.
The mark [13] stands for this setting: Rieske KO mouse fibroblast survival, CellTiter-Glo 72 h.

Sequence of NAD(+) hydrolase SARM1 (Homo sapiens) (Q6SZW1 whole entry, looked up, the tested form may be a part): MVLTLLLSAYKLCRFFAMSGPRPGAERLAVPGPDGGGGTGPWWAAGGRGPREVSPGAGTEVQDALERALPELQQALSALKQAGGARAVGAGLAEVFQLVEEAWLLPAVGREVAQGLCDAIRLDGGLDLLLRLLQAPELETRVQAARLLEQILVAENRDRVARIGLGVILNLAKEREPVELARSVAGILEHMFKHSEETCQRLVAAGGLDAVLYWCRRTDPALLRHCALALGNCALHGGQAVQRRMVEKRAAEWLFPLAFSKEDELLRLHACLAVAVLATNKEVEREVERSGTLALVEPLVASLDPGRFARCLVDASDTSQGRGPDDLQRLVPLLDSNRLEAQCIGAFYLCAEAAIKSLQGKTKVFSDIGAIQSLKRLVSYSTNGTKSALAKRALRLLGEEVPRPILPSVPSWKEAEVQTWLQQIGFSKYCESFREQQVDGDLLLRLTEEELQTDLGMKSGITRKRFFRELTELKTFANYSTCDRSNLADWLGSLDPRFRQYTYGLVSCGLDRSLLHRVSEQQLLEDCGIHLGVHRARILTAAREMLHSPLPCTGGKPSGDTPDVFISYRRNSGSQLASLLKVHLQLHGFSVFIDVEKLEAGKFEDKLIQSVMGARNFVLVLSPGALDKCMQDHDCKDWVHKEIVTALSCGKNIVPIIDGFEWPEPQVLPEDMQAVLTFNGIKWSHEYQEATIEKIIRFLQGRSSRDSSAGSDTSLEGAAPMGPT

Consider `O=C(O)c1ccc(S(=O)(=O)N(Cl)Cl)cc1`, for which the fold change in assay [1] (setting [8]) was 0.899 (inactive); in assay [1] (setting [9]), 0.716. Also, the cell count in assay [1] (setting [10]) came to 11500; in assay [1] (setting [11]), 12800. In addition, the remaining NAD in assay [2] is 10 nM (inactive). The luciferase signal in assay [3] was 48 AU (inactive).

With `Nc1ccc(C(=O)O)c(O)c1`, the cell count in assay [1] (setting [11]) is 10200 and 11500 and 13800. In addition, the z-score in assay [4] (setting [12]) was -0.177 (inactive) and -0.201 (inactive) and 0.567 (inactive); in assay [4] (setting [13]), -0.173 and -0.712 and -0.26; in assay [5], 0.45 (inactive). Besides, the remaining NAD in assay [2] is 10 nM (inactive). Moreover, in assay [3], the luciferase signal was 44 AU (inactive).

`CNCCCCOc1ccccc1Cc1ccccc1`: the fold change is 0.954 (inactive) and 0.995 (inactive) in assay [1] (setting [8]); 1.55 and 0.924 in assay [1] (setting [9]). In addition, the cell count in assay [1] (setting [10]) was 7470 and 8010; in assay [1] (setting [11]), 7840 and 8050. Besides, in assay [5], the z-score was -1.31 (inactive) and -0.275 (inactive).

Consider `NC1CCN(c2cccc(Cl)n2)CC1`, for which the fold change is 0.969 (inactive) and 0.942 (inactive) in assay [1] (setting [8]); 1.72 and 1.85 in assay [1] (setting [9]). Further, the cell count was 9480 and 9570 in assay [1] (setting [10]); 9780 and 10200 in assay [1] (setting [11]). Moreover, the z-score in assay [5] was 0.81 (inactive) and 0.31 (inactive).

In the case of `Oc1ccc(Cl)c2cccnc12`, the figures for the fold change in assay [1] (setting [8]) and in assay [1] (setting [9]) were 0.902 (inactive) and 0.654, respectively. Also, the cell count in assay [1] (setting [10]) was 10900; in assay [1] (setting [11]), 12000. Further, in assay [2], the remaining NAD was 10 nM (inactive). The luciferase signal in assay [3] was 60 AU (inactive).

In the case of `NC(=O)c1ccc([N+](=O)[O-])cc1Cl`, the fold change is 0.897 (inactive) in assay [1] (setting [8]) and 3.38 in assay [1] (setting [9]). Also, the cell count was found to be 11800 in assay [1] (setting [10]) and 13200 in assay [1] (setting [11]). The remaining NAD in assay [2] is 10 nM (inactive). In addition, in assay [3], the luciferase signal was 180 AU (inactive).

As for `CC(=O)OCC(COC(C)=O)OC(C)=O`, the fold change is 0.85 (inactive) in assay [1] (setting [8]) and 3.03 in assay [1] (setting [9]). Besides, the cell count in assay [1] (setting [10]) was 10700; in assay [1] (setting [11]), 12600. Further, the remaining NAD in assay [2] was 10 nM (inactive). Besides, the luciferase signal in assay [3] is 8 AU (inactive).

With `CO/N=C1\CN(c2nc3c(cc2F)c(=O)c(C(=O)O)cn3C2CC2)CC1CN` (stereo unspecified), the fold change in assay [1] (setting [8]) was 0.847 (inactive); in assay [1] (setting [9]) it was 1.93. Moreover, the cell count in assay [1] (setting [10]) is 10700; in assay [1] (setting [11]) it was 12600. In assay [2], the remaining NAD was 10 nM (inactive). The luciferase signal in assay [3] was 40 AU (inactive).

Turning to `Cc1c2oc3c(C)ccc(C(=O)N[C@@H]4C(=O)N[C@H](C(C)C)C(=O)N5CCC[C@H]5C(=O)N(C)CC(=O)N(C)[C@@H](C(C)C)C(=O)O[C@@H]4C)c3nc-2c(C(=O)N[C@@H]2C(=O)N[C@H](C(C)C)C(=O)N3CCC[C@H]3C(=O)N(C)CC(=O)N(C)[C@@H](C(C)C)C(=O)O[C@@H]2C)c(N)c1=O` (I: T[dV]P[Sar][NMeV] / II: T[dV]P[Sar][NMeV]; ester I:1-I:C, II:1-II:C; linker I:N-II:N via Actinocin(9to1)), in assay [6], the fold fluorescence was 23.3 [at 107.6 µM] (inactive). Moreover, the remaining NAD in assay [2] was 10 nM (inactive). Also, in assay [3], the luciferase signal is 16 AU (inactive).

Take `C[C@@H]1CN(CCCn2c3ccccc3c3ccccc32)C[C@H](C)N1`: the fold change in assay [1] (setting [8]) was 0.959 (inactive); in assay [1] (setting [9]), 0.675. Further, the cell count was 8000 in assay [1] (setting [10]) and 8340 in assay [1] (setting [11]). The z-score in assay [5] is -0.695 (inactive).

For the molecule `CC[N+](C)(CC)CCOC(=O)C(O)(c1ccccc1)C1CCCCC1` (stereo unspecified), the results for the fold change in assay [1] (setting [8]) and in assay [1] (setting [9]) were 0.958 (inactive) and 1.3, respectively. For the same molecule, the figures for the cell count in assay [1] (setting [10]) and in assay [1] (setting [11]) were 8830 and 9210, respectively. Further, in assay [2], the remaining NAD is 10 nM (inactive). The z-score in assay [5] is 0.47 (inactive).

In the case of `CC1CCC(NC(=O)N(CCCl)N=O)CC1` (stereo unspecified), the figures for the fold change in assay [1] (setting [8]) and in assay [1] (setting [9]) were 0.814 (inactive) and 5.15, respectively. For the same molecule, the cell count in assay [1] (setting [10]) amounted to 9380; in assay [1] (setting [11]) it was 11500. In addition, in assay [2], the remaining NAD is 10 nM (inactive). Further, the luciferase signal in assay [3] was 44 AU (inactive).

Take `CC(Cc1ccccc1)(NC(=O)CN)c1ccccc1` (stereo unspecified): the fold change in assay [1] (setting [8]) is 0.999 (inactive) and 0.923 (inactive); in assay [1] (setting [9]), 2.09 and 0.645. Further, the cell count in assay [1] (setting [10]) is 9240 and 8260; in assay [1] (setting [11]) it was 9260 and 8950. Moreover, the z-score in assay [5] was 0.32 (inactive) and -0.22 (inactive).

Turning to `O=C1CC2(CCCC2)CC(=O)N1CCNCC1COc2ccccc2O1` (stereo unspecified), the fold change in assay [1] (setting [8]) was 0.839 (inactive) and 0.901 (inactive); in assay [1] (setting [9]) it was 1.72 and 0.868. In addition, the cell count in assay [1] (setting [10]) is 8960 and 8470; in assay [1] (setting [11]) it was 10700 and 9400. Moreover, the z-score in assay [5] was 0.655 (inactive) and -0.78 (inactive).

Take `COc1cc2c(cc1OC)-c1cc(=Nc3c(C)cc(C)cc3C)n(C)c(=O)n1CC2`: the fold fluorescence in assay [6] is 11.7 [at 123.3 µM] (inactive). For the same molecule, the molecule was classed as inactive in assay [7]. Also, the z-score in assay [4] (setting [12]) was 1.02 (inactive); in assay [4] (setting [13]), 1.81; in assay [5], -0.95 (inactive) and -0.575 (inactive) and 0.465 (inactive).

The values are drawn from PubChem BioAssay.
